# Inconclusive results are not listed. Values without a mark were called inactive. Active and inactive are the calls of the source. Calls come from the whole dose curve; as a rule, active = well fitted inhibition curve with a large enough effect; inconclusive = small, poorly fitted or top-dose-only effect; inactive = flat fitted curve, though single readings scatter.
# Test system: not listed separately
# Assay: qHTS profiling for inhibitors of Plasmodium falciparum proliferation (AID 504749); note: nearly all actives have a fitted effect of over 60% in size;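 for activity, negative = inhibition: 0% = DMSO vehicle and full inhibition = artemisinin control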
# Conditions: P. falciparum in erythrocytes, SYBR Green DNA, 72 h; at 28.7 µM (top of the series); parasite line B
# How it was run: (§1)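 Infected RBCs, 0.3% parasitemia/2.5% Hct final; cpd 72 h, 37 C, 5% CO2; lysis buffer with saponin/triton/SYBR Green I, o/n RT dark; FI 485/535; norm. to artemisinin (0.29 uM) and DMSO.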
# Potency is the fitted concentration of half-maximal effect.
row,Structure (SMILES),"activity, negative = inhibition [%]"
1,C[C@H](N)Cc1ccccc1,-0.429
2,C[C@]12C=CC(=O)C=C1CC[C@@H]1C2CC[C@]2(C)OC(=O)CCC12 (stereo partly drawn),7.55
3,OCC(O)[C@H]1O[C@@H]2O[C@H](C(Cl)(Cl)Cl)O[C@@H]2[C@H]1O (stereo partly drawn),3.35
4,CC1(C)[C@@H](C=C(Cl)Cl)[C@@H]1C(=O)OCc1c(F)c(F)cc(F)c1F,1.84
5,C=C1Nc2ccccc2C(=O)N1c1ccccc1C,-23.4
6,CC1OC(O[C@H]2C[C@@H](O)[C@]3(CO)[C@@H]4C(CC[C@]3(O)C2)[C@@]2(O)CC[C@H](C3=CC(=O)OC3)[C@@]2(C)C[C@H]4O)C(O)C(O)C1O (stereo partly drawn),-0.0666
7,O=[N+]([O-])OC1CO[C@H]2C(O[N+](=O)[O-])COC12 (stereo partly drawn),1.56
8,CCOC(=O)/C=C(C)/C=C/CC(C)CCCC(C)C (stereo not drawn),8.06
9,[S]=[Sb][S][Sb]=[S],1.29
10,CN1C2CCC1C(C(=O)O)C(OC(=O)c1ccccc1)C2 (stereo not drawn),6.56
11,Cc1ccc2c(c1)[C@@H]1CN(C)CC[C@H]1N2,11.3
12,Nc1nc(O)c(-c2ccccc2)o1,6.38
13,C=CC[N+]1(C)CCC23c4c5ccc(O)c4O[C@H]2C(=O)CC[C@@]3(O)C1C5 (stereo partly drawn),14.5
14,OC[C@@H](O)[C@H]1O[C@@H]2OC(C(Cl)(Cl)Cl)O[C@H]2[C@H]1O (stereo partly drawn),19.1
15,CCCCCCC(=O)O[C@H]1CC[C@H]2[C@@H]3CCC4CC(=O)C=C(C)[C@]4(C)[C@H]3CC[C@]12C (stereo partly drawn),-5.28
16,Cc1cc(C)cc(C(=O)OC2CC3CCC(C2)N3C)c1 (stereo not drawn),8.93
17,CCCN1CCCC2Cc3nc(N)ncc3CC21 (stereo not drawn),5.03
18,COc1ccc2c3c1O[C@H]1[C@@H](O)C=C[C@H]4C(C2)NCCC341 (stereo partly drawn),-2.8
19,CCCCCC(O)C1C(=O)OC(C)C(O)\C=C/C=C\C=C/C=C\C=C(\C)C(O)C(O)C(O)CC(O)CC(O)CC(O)CC(O)CC1O (stereo not drawn),-8.14

# Test system: 3D7
# Assay: as above
# Conditions: P. falciparum in erythrocytes, SYBR Green DNA, 72 h; series mostly up to 28.7 µM; activity, negative = inhibition: at the top concentration
# How it was run: as §1
Structure (SMILES),"activity, negative = inhibition",Potency
C[C@H](N)Cc1ccccc1,9.23%,
C[C@]12C=CC(=O)C=C1CC[C@@H]1C2CC[C@]2(C)OC(=O)CCC12 (stereo partly drawn),0.172%,
OCC(O)[C@H]1O[C@@H]2O[C@H](C(Cl)(Cl)Cl)O[C@@H]2[C@H]1O (stereo partly drawn),4.1%,
CC1(C)[C@@H](C=C(Cl)Cl)[C@@H]1C(=O)OCc1c(F)c(F)cc(F)c1F,11.2%,
CC1(C)S[C@@H]2[C@H](N)C(=O)N2C1C(=O)O (stereo partly drawn),-0.842% [at 12.8 µM],
C=C1Nc2ccccc2C(=O)N1c1ccccc1C,5.74%,
CC1OC(O[C@H]2C[C@@H](O)[C@]3(CO)[C@@H]4C(CC[C@]3(O)C2)[C@@]2(O)CC[C@H](C3=CC(=O)OC3)[C@@]2(C)C[C@H]4O)C(O)C(O)C1O (stereo partly drawn),0.834%,
O=[N+]([O-])OC1CO[C@H]2C(O[N+](=O)[O-])COC12 (stereo partly drawn),2.54%,
CCOC(=O)/C=C(C)/C=C/CC(C)CCCC(C)C (stereo not drawn),1.3%,
[S]=[Sb][S][Sb]=[S],3.06%,
CN1C2CCC1C(C(=O)O)C(OC(=O)c1ccccc1)C2 (stereo not drawn),2.58%,
C[C@@H]1CC[C@H]2[C@@H](C)C(=O)O[C@@H]3OC4(C)CC[C@@H]1C32OO4 (stereo partly drawn),,0.0079 µM (active)
Cc1ccc2c(c1)[C@@H]1CN(C)CC[C@H]1N2,11.1%,
Nc1nc(O)c(-c2ccccc2)o1,0.367%,
C=CC[N+]1(C)CCC23c4c5ccc(O)c4O[C@H]2C(=O)CC[C@@]3(O)C1C5 (stereo partly drawn),12.9%,
OC[C@@H](O)[C@H]1O[C@@H]2OC(C(Cl)(Cl)Cl)O[C@H]2[C@H]1O (stereo partly drawn),-0.369%,
CCCCCCC(=O)O[C@H]1CC[C@H]2[C@@H]3CCC4CC(=O)C=C(C)[C@]4(C)[C@H]3CC[C@]12C (stereo partly drawn),,11.2 µM (active)
Cc1cc(C)cc(C(=O)OC2CC3CCC(C2)N3C)c1 (stereo not drawn),4.12%,
CCCN1CCCC2Cc3nc(N)ncc3CC21 (stereo not drawn),2.51%,
COc1ccc2c3c1O[C@H]1[C@@H](O)C=C[C@H]4C(C2)NCCC341 (stereo partly drawn),9.22%,
CCCCCC(O)C1C(=O)OC(C)C(O)\C=C/C=C\C=C/C=C\C=C(\C)C(O)C(O)C(O)CC(O)CC(O)CC(O)CC(O)CC1O (stereo not drawn),7.18%,
CCCCCc1cc(O)c2c(c1)OC(C)(C)C1CC=C(C)CC21 (stereo not drawn),,2.82 µM (active)

# Test system: 7G8
# Assay: as above
# Conditions: P. falciparum in erythrocytes, SYBR Green DNA, 72 h; series mostly up to 28.7 µM; activity, negative = inhibition: at the top concentration
# How it was run: as §1
Structure (SMILES),"activity, negative = inhibition",Potency
C[C@H](N)Cc1ccccc1,-2.57%,
C[C@]12C=CC(=O)C=C1CC[C@@H]1C2CC[C@]2(C)OC(=O)CCC12 (stereo partly drawn),1.49%,
OCC(O)[C@H]1O[C@@H]2O[C@H](C(Cl)(Cl)Cl)O[C@@H]2[C@H]1O (stereo partly drawn),-12.5%,
CC1(C)[C@@H](C=C(Cl)Cl)[C@@H]1C(=O)OCc1c(F)c(F)cc(F)c1F,-17%,
CC1(C)S[C@@H]2[C@H](N)C(=O)N2C1C(=O)O (stereo partly drawn),-1.57% [at 12.8 µM],
C=C1Nc2ccccc2C(=O)N1c1ccccc1C,-17.1%,
CC1OC(O[C@H]2C[C@@H](O)[C@]3(CO)[C@@H]4C(CC[C@]3(O)C2)[C@@]2(O)CC[C@H](C3=CC(=O)OC3)[C@@]2(C)C[C@H]4O)C(O)C(O)C1O (stereo partly drawn),10.5%,
O=[N+]([O-])OC1CO[C@H]2C(O[N+](=O)[O-])COC12 (stereo partly drawn),7.14%,
CCOC(=O)/C=C(C)/C=C/CC(C)CCCC(C)C (stereo not drawn),-9.05%,
[S]=[Sb][S][Sb]=[S],0.114%,
CN1C2CCC1C(C(=O)O)C(OC(=O)c1ccccc1)C2 (stereo not drawn),1.06%,
C[C@@H]1CC[C@H]2[C@@H](C)C(=O)O[C@@H]3OC4(C)CC[C@@H]1C32OO4 (stereo partly drawn),,0.0016 µM (active)
Cc1ccc2c(c1)[C@@H]1CN(C)CC[C@H]1N2,-4.04%,
Nc1nc(O)c(-c2ccccc2)o1,-2.44%,
C=CC[N+]1(C)CCC23c4c5ccc(O)c4O[C@H]2C(=O)CC[C@@]3(O)C1C5 (stereo partly drawn),-4.97%,
OC[C@@H](O)[C@H]1O[C@@H]2OC(C(Cl)(Cl)Cl)O[C@H]2[C@H]1O (stereo partly drawn),-9.44%,
CCCCCCC(=O)O[C@H]1CC[C@H]2[C@@H]3CCC4CC(=O)C=C(C)[C@]4(C)[C@H]3CC[C@]12C (stereo partly drawn),,8.91 µM (active)
Cc1cc(C)cc(C(=O)OC2CC3CCC(C2)N3C)c1 (stereo not drawn),,8.91 µM (active)
CCCN1CCCC2Cc3nc(N)ncc3CC21 (stereo not drawn),-7.09%,
COc1ccc2c3c1O[C@H]1[C@@H](O)C=C[C@H]4C(C2)NCCC341 (stereo partly drawn),-17.1%,
CCCCCC(O)C1C(=O)OC(C)C(O)\C=C/C=C\C=C/C=C\C=C(\C)C(O)C(O)C(O)CC(O)CC(O)CC(O)CC(O)CC1O (stereo not drawn),4.24%,
CCCCCc1cc(O)c2c(c1)OC(C)(C)C1CC=C(C)CC21 (stereo not drawn),,0.708 µM (active)
